# sEH activator – soluble epoxide hydrolase (human) activation; P34913; purified human sEH enzymatic activity, activator screen; AID 717; 91,000 tested, 0.04% active; activation, % at 2 µM; in the data active = activation above about 37%
# Target sequence (P34913 whole entry, looked up): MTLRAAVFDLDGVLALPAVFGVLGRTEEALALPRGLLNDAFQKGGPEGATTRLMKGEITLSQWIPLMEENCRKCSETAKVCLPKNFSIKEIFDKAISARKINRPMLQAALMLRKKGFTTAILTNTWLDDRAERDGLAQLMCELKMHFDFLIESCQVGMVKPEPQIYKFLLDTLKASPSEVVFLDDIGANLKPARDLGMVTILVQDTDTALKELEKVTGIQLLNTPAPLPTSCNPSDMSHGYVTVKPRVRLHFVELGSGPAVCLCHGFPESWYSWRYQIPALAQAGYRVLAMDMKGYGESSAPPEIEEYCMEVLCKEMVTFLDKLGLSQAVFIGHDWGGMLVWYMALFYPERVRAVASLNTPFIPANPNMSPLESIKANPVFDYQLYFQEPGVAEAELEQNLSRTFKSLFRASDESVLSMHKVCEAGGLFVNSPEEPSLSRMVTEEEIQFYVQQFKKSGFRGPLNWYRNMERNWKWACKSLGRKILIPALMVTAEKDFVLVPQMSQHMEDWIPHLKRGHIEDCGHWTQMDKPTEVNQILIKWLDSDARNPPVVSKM
# sEH inh – inhibitors of human soluble epoxide hydrolase | recombinant human sEH enzymatic activity assay | 91,000 tested, 0.34% active | P34913 | inhibition, % at 2 µM; in the data active = inhibition above about 80%
# MRP1 act – activates MRP-1. H69AR cells + doxorubicin, viability rescue, CellTiter-Glo. viability increase, % at 10 µM. 140,000 tested, 0.61% active. AID 799;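 active = viability gain under doxorubicin at or above a set limit, the compound median plus 3 SD, cut at about 4.7% in these data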;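 also: MRP-1 overexpressing cells given doxorubicin 25 µM after compound pretreatment; 18-22 h compound pretreatment then 72 h with doxorubicin before readout; 0% = doxorubicin-only wells and 100% = vehicle-treated cells without doxorubicin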
# MRP resist rev – reverses drug resistance mediated by MRP; H69AR cells + 2 uM doxorubicin, CellTiter-Glo, 72 h; differential viability (reversal), % at 10 µM; 85,000 tested, 0.04% active; AID 602;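 active = viability drop by adding the cancer drug above about 55%, with treated viability meeting a 40% cutoff, limit read from the data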;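 also: viability without doxorubicin minus viability with 2 µM doxorubicin for each compound; larger differential means the compound sensitizes cells more to doxorubicin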
# Numbers without * were called inactive; . = not tested or not shown. The list is not random: actives were taken first. Their share in the collection is about 0.76%.
SMILES,sEH activator,sEH inh,MRP1 act,MRP resist rev
CCCc1nn(C)c(C(=O)Nc2ccc3ccccc3c2)c1Cl,.,.,-1,.
Cc1ccc(N=C(NOCc2ccc(Cl)cc2Cl)c2nonc2N)c(C)c1,2,-5,-3,57*
O=C(CCSc1ccc(Cl)cc1)NC12CC3CC(CC(C3)C1)C2,-80,81*,-1,.
CC(=O)NN1C(=O)/C(=C\c2ccc(C)cc2)SC1=S,-5,7,11*,.
CCN(CC)S(=O)(=O)c1cccc(C(=O)NCCc2ccccc2)c1,-81,81*,.,-3
CCN(CC)S(=O)(=O)c1cccc(C(=O)c2c(C)cc3ccccn23)c1,.,.,4.8*,.
CCC(CC)NC(=O)COC(=O)c1ccc(OCC(=O)Nc2ccccc2OC)c(OC)c1,-83,83*,1,.
COc1ccc(NS(=O)(=O)c2cccc(C(=O)N/N=C(\C)c3ccc(-n4ccnc4)cc3)c2)cc1,-40,39,0,.
CCc1c(C)sc(NC(=O)c2cc(-c3ccc(O)cc3)on2)c1C#N,-1,4,-2,-10
CCOC(=O)CC(NC(=O)Cc1ccc(F)cc1)c1ccccc1Cl (stereo unspecified),.,.,-2,.
Cc1noc(/C=C/N(C)C)c1S(=O)(=O)N1CCCC(C(=O)NCc2ccccc2Cl)C1 (stereo unspecified),-52,51,7.6*,8
C/C(=N\NC(=O)c1cccc(S(=O)(=O)Nc2ccccc2Cl)c1)c1ccc(-n2ccnc2)cc1,-87,87*,-2,.
Cc1cccc2c1-c1sc(C(=O)Nc3nccs3)cc1CO2,53*,-52,0,-20
CNC(=S)Nc1ccc(C23CC4CC(CC(C4)C2)C3)cc1,.,.,5.2*,.
COC(=O)Nc1ccc(S(=O)(=O)Nc2ccc(O)cc2)cc1,0,-1,-3,60*
Cc1ccc(C(=O)Nc2nc(-c3cccnc3)cs2)o1,-10,13,-4,10
CCn1c(C(=O)N2CCC(C(=O)NCCCSC3CCCCC3)CC2)cc2sccc21,-96,96*,-2,-8
CCOC(=O)C1=C(C)NC(=O)C(C(N)=O)C1c1ccccc1 (stereo unspecified),37*,-41,-1,-17
CCOCc1c(C(=O)OCC(=O)Nc2ccc(C)c(S(=O)(=O)N(C)C)c2)oc2ccccc12,.,.,0,.
Cc1cccc(C2(c3cccc(C)c3)CC2C(=O)Nc2ccc([N+](=O)[O-])cc2O)c1 (stereo unspecified),.,.,-4,.
COCCNc1nnc(SCC(=O)c2c[nH]c3ccccc23)s1,.,.,-3,.
CS(=O)(=O)N(Cc1ccc(C(=O)NCc2ccco2)cc1)c1ccccc1,-19,19,-4,18
CC1=NN(C(=O)c2ccc(Cn3nc(C)c(Br)c3C)cc2)C(O)(C(F)(F)F)C1 (stereo unspecified),.,.,5.2*,.
Cc1ccc(COc2cccc3c2CCN(Cc2ccc(F)cc2)C3=O)cc1,.,.,5.0*,.
O=C1Nc2ccccc2CCC1Sc1nnc(-c2ccc(Cl)cc2)s1 (stereo unspecified),4,0,6.6*,26
SMILES,sEH activator,sEH inh,MRP1 act,MRP resist rev
O=C(NCCC1=CCCCC1)C(=O)NCc1ccccc1,.,.,-3,.
COc1cc(C2Nc3cccc4cccc(c34)N2)cc(OC)c1O,8,-9,6.5*,-22
N#C/C(C(=O)NCc1ccco1)=C1/SC(Cc2ccc(Cl)cc2)C(=O)N1c1ccccc1 (stereo unspecified),12,-12,-1,44
CC12CCC(C(=O)N(CSC(=S)N/N=C\c3ccccc3)C1=O)C2(C)C (stereo unspecified),-8,9,4.8*,-13
Cc1ccc(NC(=O)CN(C)Cc2nc3ccccc3c(=O)[nH]2)c(Br)c1,8,-5,-2,-2
C=CCOc1c(CNc2ccc(C(=O)O)cc2)cccc1OCC,-5,3,6.7*,.
COCCNC(=O)c1ccccc1-c1ccccc1C(=O)O,2,-1,1,5
COc1ccc(CCN2C(=O)CC(NNC(=O)c3ccc(F)cc3)C2=O)cc1OC (stereo unspecified),.,.,0,.
COCc1cc(C)nc(OCC(=O)N/N=C/c2ccc(-c3cc([N+](=O)[O-])ccc3C)o2)c1C#N,-3,3,4.7*,.
Cc1ccc(C)c(/C(O)=C2\C(=O)C(=O)N(CCCn3ccnc3)C2c2ccncc2)c1 (stereo unspecified),-11,11,7.3*,-19
COc1ccc(S(=O)(=O)NCC(=O)O)cc1C(=O)NC1CCCCC1,.,.,-2,.
O=C(Nc1nccs1)c1cc2c(s1)-c1ccccc1OC2,.,.,-4,.
O=C(NC(=S)Nc1nc(-c2ccccc2)cs1)c1cncc(Br)c1,-8,9,6.8*,.
Cc1cc(C)n(CCc2nc(-c3ccc(-c4ccccc4)cc3)cs2)n1,.,.,7.3*,.
CS(=O)(=O)N1CCC(C(=O)N2CCc3ccccc3C2)CC1,39*,-39,-1,13
CNC(=S)Nc1ccc(C)cc1,.,.,11*,.
CCOC(=O)Nc1ccc2c(c1)N(C(=O)OC)c1ccccc1CC2,41*,-44,-2,.
CCCCn1c(=O)nc2n(-c3ccc(Cl)cc3)c3ccccc3cc-2c1=O,.,.,-1,.
CN1CCN(c2oc(COc3ccc(-c4ccccc4)cc3)nc2C#N)CC1,2,2,-4,5
FC(F)(F)c1cccc(CNc2ncccc2-c2nc3cc(Cl)ccc3o2)c1,7,-7,5.2*,.
Cc1ccccc1N=Cc1c(O)n(-c2nccs2)c(=O)c2ccccc12,.,.,4,.
Cc1cccc(CN2C(=O)N/C(=C/c3cc(C)n(-c4cc(C)ccn4)c3C)C2=O)c1,-8,10,1,.
CCOC(=O)c1cc(-c2ccccc2)sc1NC(=O)CC,.,.,-1,.
Cc1ccc(NC(=O)CNC(=O)c2cccs2)cc1S(=O)(=O)Nc1ccc(Cl)cc1,.,.,7.0*,.
S=C(N/N=C/c1ccc(Cl)cc1)N1CCOCC1,.,.,5.7*,.
SMILES,sEH activator,sEH inh,MRP1 act,MRP resist rev
N#Cc1nc(COc2ccc(Cl)cc2)oc1N1CCN(Cc2ccccc2)CC1,.,.,4.8*,.
Cc1noc(/C=C/N(C)C)c1S(=O)(=O)N1CCCC(C(=O)NCc2ccc(Cl)cc2)C1 (stereo unspecified),.,.,4.9*,11
Cc1ccccc1-c1nc2cc(Cl)ccc2o1,4,0,-4,5
Cc1nc(C)c(C(=O)NNS(=O)(=O)c2ccccc2)s1,.,.,5.2*,.
O=C(NCCSCc1ccco1)Nc1cccc(Cl)c1,-80,80*,-2,8
O=C(CSc1nc(-c2cccs2)cc(C(F)(F)F)n1)Nc1cc(OCC(F)(F)C(F)F)cc([N+](=O)[O-])c1,.,.,-2,.
CCN(CC)S(=O)(=O)c1cccc(NC(=O)C(=O)c2c(-c3ccccc3)cc3ccccn23)c1,8,-5,4,.
O=C(/C=C/c1cccs1)Nc1ccc(N2CCOCC2)c(S(=O)(=O)Nc2ccccc2Cl)c1,.,.,-2,.
Clc1ccccc1Cn1nnc2c(Nc3ccccc3)ncnc21,.,.,4.7*,.
COc1cc(OC)c(S(=O)(=O)Nc2ccc(C)cn2)cc1NC(C)=O,.,.,-1,.

# Screens from PubChem.
